In PubChem BioAssay AID1159580 (chemical genetic matrix, 2015):
Hit rate of the full screen: of about 5,500 compounds, about 2,000 (36%) were called active. Another 18% or so got no clear call; they are omitted. Cut-off read from the data, not from the text of the source: active = normalized growth mostly below about 0.91 (no sharp cut-off); inconclusive = no clear call, values can overlap the other calls; inactive = mostly above about 0.92. The list shows a part of the results.

Assay: chemical genetic growth profiling, strain panel (AID 1159580);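 note: tested at 20 µM; growth read once vehicle control cultures reached saturation at 30 °C; 1 = growth at the plate median or of vehicle wells; lower values mean less growth of the strain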
Conditions: S. cerevisiae deletion strains, growth OD

Measured: normalized growth

S=C(NNc1ccccc1)Nc1cc(Cl)ccc1Cl
inactive: locus YAR019C, strain CDC15, active compounds read low 0.963 | locus YBL105C, strain PKC1, active compounds read low 0.958 | locus YBR135W, strain CKS1, active compounds read low 0.96 | locus YBR136W, strain MEC1, active compounds read low 0.962 | locus YBR160W, strain CDC28, active compounds read low 0.963 | locus YDL017W, strain CDC7, active compounds read low 0.962 | locus YDL028C, strain MPS1, active compounds read low 0.97 | locus YDL101C, strain DUN1, active compounds read low 0.963 | locus YDL108W, strain KIN28, active compounds read low 0.974 | locus YDL132W, strain cdc53, active compounds read low 0.959 | locus YDL214C, strain PRR2, active compounds read low 0.953 | locus YDR052C, strain DBF4, active compounds read low 0.966 | locus YDR054C, strain cdc34, active compounds read low 0.939 | locus YDR226W, strain ADK1, active compounds read low 0.985 | locus YDR477W, strain SNF1, active compounds read low 0.945 | locus YER123W, strain YCK3, active compounds read low 0.921 | locus YER133W, strain GLC7, active compounds read low 0.958 | locus YFL009W, strain cdc4, active compounds read low 0.974 | locus YFL029C, strain CAK1, active compounds read low 0.95 | locus YFR003C, strain YPI1, active compounds read low 0.961 | locus YFR019W, strain FAB1, active compounds read low 1 | locus YFR028C, strain CDC14, active compounds read low 0.965 | locus YGR040W, strain KSS1, active compounds read low 0.94 | locus YGR052W, strain FMP48, active compounds read low 1.02 | locus YGR092W, strain DBF2, active compounds read low 0.726 | locus YHR030C, strain SLT2, active compounds read low 0.853 | locus YHR079C, strain IRE1, active compounds read low 0.909 | locus YHR082C, strain KSP1, active compounds read low 0.935 | locus YHR205W, strain SCH9, active compounds read low 0.938 | locus YIL147C, strain SLN1, active compounds read low 0.965 | locus YJL095W, strain BCK1, active compounds read low 0.918 | locus YJL128C, strain PBS2, active compounds read low 0.967 | locus YJL157C, strain FAR1, active compounds read low 0.947 | locus YJR016C, strain ILV3, active compounds read low 0.961 | locus YJR066W, strain TOR1 (second series), active compounds read low 0.934 | locus YJR066W, strain TOR1, active compounds read low 0.894 | locus YKL048C, strain ELM1, active compounds read low 0.951 | locus YKL067W, strain YNK1, active compounds read low 0.976 | locus YKL101W, strain HSL1, active compounds read low 0.957 | locus YKL193C, strain SDS22, active compounds read low 0.955 | locus YKL203C, strain TOR2, active compounds read low 1 | locus YLR113W, strain HOG1, active compounds read low 0.874 | locus YLR133W, strain CKI1, active compounds read low 0.955 | locus YLR403W, strain SFP1, active compounds read low 0.936 | locus YML070W, strain DAK1, active compounds read low 0.948 | locus YMR001C, strain CDC5, active compounds read low 0.959 | locus YMR205C, strain PFK2 (second series), active compounds read low 0.98 | locus YMR277W, strain FCP1, active compounds read low 0.957 | locus YNL006W, strain LST8, active compounds read low 0.971 | locus YNL020C, strain ARK1, active compounds read low 0.964 | locus YNL161W, strain CBK1, active compounds read low 0.956 | locus YNL183C, strain NPR1, active compounds read low 0.957 | locus YNL207W, strain RIO2, active compounds read low 0.946 | locus YNL222W, strain SSU72, active compounds read low 0.957 | locus YNL307C, strain MCK1 (second series), active compounds read low 0.914 | locus YOL078W, strain AVO1, active compounds read low 0.958 | locus YOL136C, strain PFK27, active compounds read low 0.953 | locus YOR061W, strain CKA2, active compounds read low 0.909 | locus YOR119C, strain RIO1, active compounds read low 0.958 | locus YOR231W, strain MKK1, active compounds read low 0.928 | locus YOR329C, strain SCD5, active compounds read low 0.952 | locus YPL031C, strain PHO85, active compounds read low 0.925 | locus YPL153C, strain RAD53, active compounds read low 0.922 | locus YPL204W, strain HRR25, active compounds read low 0.938 | locus YPL209C, strain IPL1, active compounds read low 0.964 | locus YPL256C, strain CLN2, active compounds read low 0.893 | locus YPR025C, strain CCL1, active compounds read low 0.96 | locus YPR106W, strain ISR1, active compounds read low 0.964 | locus YPR111W, strain DBF20, active compounds read low 0.973 | strain NNK1, active compounds read low 0.964 | strain TSCII, active compounds read low 0.957

NC(CCCP(=O)(O)O)C(=O)O (stereo unspecified)
inactive: locus YAL013W, strain DEP1, active compounds read low 0.993 | locus YAL040C, strain CLN3, active compounds read low 1.01 | locus YCL061C, strain MRC1 (second series), active compounds read low 1 | locus YDR363W, strain ESC2, active compounds read low 1.09 | locus YER002W, strain NOP16, active compounds read low 0.993 | locus YGR078C, strain PAC10, active compounds read low 1.02 | locus YMR263W, strain SAP30, active compounds read low 1 | locus YMR307W, strain GAS1, active compounds read low 0.982 | locus YNL175C, strain NOP13, active compounds read low 1.01 | locus YNL197C, strain WHI3, active compounds read low 1 | locus YNL224C, strain SQS1, active compounds read low 1.02 | locus YNL322C, strain KRE1, active compounds read low 1 | locus YOR083W, strain WHI5 (second series), active compounds read low 1.01 | locus YPL055C, strain LGE1, active compounds read low 0.977 | locus YPL241C, strain CIN2, active compounds read low 0.993
